In the supplement of paper PMC10849652:
About 7,900 targets were measured; listed, in parts, are those with a hit and a random draw of the rest. About 0.6% of all pairs of compound and target were hits.

How the values were obtained:
Test in all cases: log2 fold change, soluble protein after heating vs DMSO (PISA); higher = thermal stabilisation; K562 cells, 10 uM, 30 min; active = over 0.2 and 3.5 SD of the protein, either way, in both replicates (recomputed)
[1] = compound: C1=CC=C(C=C1)[C@H](COC2=CC3=C(C=C2)NC(=O)N3)NC(=O)C4=CC=CN(C4=O)CC5=CC(=C(C=C5)F)F
How it was run: (§1)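 K562 cells at 2×10^6 cells/mL were exposed to 10 μM compound for 30 min, then aliquots were heated for 3 min across 48°C-58°C, pooled, and extracted in PBS containing 0.5% NP-40 at 4°C. The supernatant after 21,000xg for 90 min was taken as soluble protein and measured by TMTpro 16plex LC-MS/MS with channel sums equalised. Thermal stability is reported relative to control samples, with values from duplicates. Fold changes are given on a log2 scale.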

[2] = compound: CC1=C(SC2=C1C(=N[C@H](C3=NN=C(N32)C)CC(=O)N)C4=CC=C(C=C4)Cl)C
How it was run: as §1

[3] = compound: CC1=C2C(=CC=C1)N=C(N(C2=O)C3=CC=CC=C3C)CN4C=NC5=C(N=CN=C54)N
How it was run: as §1

[4] = compound: Cc1sc2c(c1C)C(c1ccc(Cl)cc1)=N[C@@H](CC(=O)OC(C)(C)C)c1nnc(C)n1-2
How it was run: as §1

[5] = compound: c1ccc([C@@H]2C[C@H]2NC2CCNCC2)cc1
How it was run: as §1

Measured: log2 fold change

DDX46 (UniProt Q7L014)
inactive: [1] -0.059 | [2] 0.09 | [3] 0.184 | [4] -0.064 | [5] 0

CTSB (UniProt P07858)
inactive: [1] -0.015 | [2] -0.024 | [3] 0.019 | [4] -0.024 | [5] -0.035

FAM118B (UniProt Q9BPY3)
inactive: [1] -0.276 | [2] -0.01 | [3] 0.208 | [4] -0.019 | [5] -0.009

EEF1D isoform 2 (UniProt P29692)
inactive: [1] -0.031 | [2] 0.003 | [3] 0.073 | [4] 0.012 | [5] -0.011

DNAJC24 (UniProt Q6P3W2)
Chain of UniProt Q6P3W2 (Q6P3W2 whole entry, looked up): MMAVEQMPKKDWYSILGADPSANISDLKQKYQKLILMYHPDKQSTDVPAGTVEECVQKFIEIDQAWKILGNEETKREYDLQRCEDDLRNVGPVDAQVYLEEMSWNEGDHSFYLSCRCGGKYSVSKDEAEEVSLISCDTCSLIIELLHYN
inactive: [1] 0.05 | [2] 0.072 | [3] 0.025 | [4] -0.002 | [5] 0.054

DNAH10 (UniProt Q8IVF4)
inactive: [1] 0.09 | [2] 0.103 | [3] 0.062 | [4] -0.131 | [5] 0.031

EBNA1BP2 (UniProt Q99848)
Chain of UniProt Q99848 (Q99848 whole entry, looked up): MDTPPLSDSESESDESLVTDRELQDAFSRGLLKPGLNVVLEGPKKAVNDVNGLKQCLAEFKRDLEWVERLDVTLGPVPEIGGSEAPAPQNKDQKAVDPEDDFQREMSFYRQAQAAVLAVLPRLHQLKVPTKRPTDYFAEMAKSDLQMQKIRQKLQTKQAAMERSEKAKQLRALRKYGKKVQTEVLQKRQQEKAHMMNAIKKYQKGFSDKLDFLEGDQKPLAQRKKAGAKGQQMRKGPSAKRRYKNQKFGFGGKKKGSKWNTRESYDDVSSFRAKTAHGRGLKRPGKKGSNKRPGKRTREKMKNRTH
inactive: [1] 0.118 | [2] -0.378 | [3] -0.269 | [4] 0.306 | [5] -0.045

EIF3J (UniProt O75822)
inactive: [1] -0.034 | [2] 0.025 | [3] -0.004 | [4] -0.041 | [5] -0.035

DUS2 (UniProt Q9NX74)
inactive: [1] 0.024 | [2] 0.055 | [3] 0.109 | [4] -0.087 | [5] -0.023

FAM3A (UniProt P98173)
inactive: [1] -0.01 | [2] -0.001 | [3] 0.038 | [4] -0.051 | [5] -0.014

DNM2 isoform 4 (UniProt P50570)
inactive: [1] 0.015 | [2] 0.065 | [5] -0.022

ENTPD7 (UniProt Q9NQZ7)
inactive: [1] 0.066 | [4] 0.173

FAM117B (UniProt Q6P1L5)
inactive: [2] 0.283 | [3] 0.116 | [4] -0.097 | [5] -0.024

DCP2 (UniProt Q8IU60)
inactive: [2] -0.121 | [3] -0.044 | [4] 0.077 | [5] 0.068

DBNL (UniProt Q9UJU6)
inactive: [2] -0.04 | [5] -0.099

ELMO1 (UniProt Q92556)
inactive: [1] -0.085 | [3] 0.026

EIF3J isoform 2 (UniProt O75822)
inactive: [1] 0.092 | [3] 0.25 | [4] 0.049

FADS1 (UniProt F5GYH4)
inactive: [1] -0.216 | [3] -0.02 | [4] -0.036

CWF19L2 (UniProt Q2TBE0)
inactive: [2] -0.169 | [4] 0.028 | [5] 0.135

DDX11 (UniProt Q96FC9)
Chain of UniProt Q96FC9 (Q96FC9 whole entry, looked up): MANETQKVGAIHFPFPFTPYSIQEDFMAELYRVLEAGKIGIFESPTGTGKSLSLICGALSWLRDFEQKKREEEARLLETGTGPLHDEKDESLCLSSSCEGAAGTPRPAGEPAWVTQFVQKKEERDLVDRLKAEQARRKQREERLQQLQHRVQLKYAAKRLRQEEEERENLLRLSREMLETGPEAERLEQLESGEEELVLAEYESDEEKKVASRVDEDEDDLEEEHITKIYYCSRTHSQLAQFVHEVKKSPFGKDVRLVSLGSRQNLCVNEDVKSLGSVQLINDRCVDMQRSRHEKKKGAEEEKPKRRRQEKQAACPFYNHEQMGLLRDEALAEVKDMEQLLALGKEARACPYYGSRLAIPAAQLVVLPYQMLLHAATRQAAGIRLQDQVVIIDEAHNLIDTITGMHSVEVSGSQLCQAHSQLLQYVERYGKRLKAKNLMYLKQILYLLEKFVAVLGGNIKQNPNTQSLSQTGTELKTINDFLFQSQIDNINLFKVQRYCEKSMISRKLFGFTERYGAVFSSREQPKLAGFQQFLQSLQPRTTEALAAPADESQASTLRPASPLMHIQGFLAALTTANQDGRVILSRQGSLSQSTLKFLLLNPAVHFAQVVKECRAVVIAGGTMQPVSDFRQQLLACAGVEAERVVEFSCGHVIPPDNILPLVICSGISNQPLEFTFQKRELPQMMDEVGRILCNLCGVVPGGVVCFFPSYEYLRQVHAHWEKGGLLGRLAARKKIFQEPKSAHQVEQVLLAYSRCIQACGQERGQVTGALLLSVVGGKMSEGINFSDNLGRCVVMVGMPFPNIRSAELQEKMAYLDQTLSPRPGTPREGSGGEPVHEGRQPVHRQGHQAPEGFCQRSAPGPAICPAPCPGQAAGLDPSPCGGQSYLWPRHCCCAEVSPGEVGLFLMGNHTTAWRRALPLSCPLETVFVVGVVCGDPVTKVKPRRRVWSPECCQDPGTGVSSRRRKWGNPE
inactive: [1] -0.068 | [3] 0.335 | [4] 0.059

CTSS (UniProt P25774)
inactive: [2] -0.004 | [3] -0.033 | [4] -0.192 | [5] 0.037

EEF2K (UniProt O00418)
inactive: [2] 0.001 | [3] 0.145 | [5] -0.082

EDRF1 (UniProt Q3B7T1)
inactive: [1] 0.043 | [2] 0.245 | [5] -0.061

F2RL3 (UniProt Q96RI0)
inactive: [2] 0.175 | [3] 0.06 | [4] -0.197 | [5] 0.032

ELF1 (UniProt P32519)
inactive: [2] 0.008 | [4] 0.017 | [5] 0.007

DOP1A (UniProt Q5JWR5)
inactive: [1] 0.203 | [3] 0.049

EIF4G1 (UniProt Q04637)
Chain of UniProt Q04637 (Q04637 whole entry, looked up): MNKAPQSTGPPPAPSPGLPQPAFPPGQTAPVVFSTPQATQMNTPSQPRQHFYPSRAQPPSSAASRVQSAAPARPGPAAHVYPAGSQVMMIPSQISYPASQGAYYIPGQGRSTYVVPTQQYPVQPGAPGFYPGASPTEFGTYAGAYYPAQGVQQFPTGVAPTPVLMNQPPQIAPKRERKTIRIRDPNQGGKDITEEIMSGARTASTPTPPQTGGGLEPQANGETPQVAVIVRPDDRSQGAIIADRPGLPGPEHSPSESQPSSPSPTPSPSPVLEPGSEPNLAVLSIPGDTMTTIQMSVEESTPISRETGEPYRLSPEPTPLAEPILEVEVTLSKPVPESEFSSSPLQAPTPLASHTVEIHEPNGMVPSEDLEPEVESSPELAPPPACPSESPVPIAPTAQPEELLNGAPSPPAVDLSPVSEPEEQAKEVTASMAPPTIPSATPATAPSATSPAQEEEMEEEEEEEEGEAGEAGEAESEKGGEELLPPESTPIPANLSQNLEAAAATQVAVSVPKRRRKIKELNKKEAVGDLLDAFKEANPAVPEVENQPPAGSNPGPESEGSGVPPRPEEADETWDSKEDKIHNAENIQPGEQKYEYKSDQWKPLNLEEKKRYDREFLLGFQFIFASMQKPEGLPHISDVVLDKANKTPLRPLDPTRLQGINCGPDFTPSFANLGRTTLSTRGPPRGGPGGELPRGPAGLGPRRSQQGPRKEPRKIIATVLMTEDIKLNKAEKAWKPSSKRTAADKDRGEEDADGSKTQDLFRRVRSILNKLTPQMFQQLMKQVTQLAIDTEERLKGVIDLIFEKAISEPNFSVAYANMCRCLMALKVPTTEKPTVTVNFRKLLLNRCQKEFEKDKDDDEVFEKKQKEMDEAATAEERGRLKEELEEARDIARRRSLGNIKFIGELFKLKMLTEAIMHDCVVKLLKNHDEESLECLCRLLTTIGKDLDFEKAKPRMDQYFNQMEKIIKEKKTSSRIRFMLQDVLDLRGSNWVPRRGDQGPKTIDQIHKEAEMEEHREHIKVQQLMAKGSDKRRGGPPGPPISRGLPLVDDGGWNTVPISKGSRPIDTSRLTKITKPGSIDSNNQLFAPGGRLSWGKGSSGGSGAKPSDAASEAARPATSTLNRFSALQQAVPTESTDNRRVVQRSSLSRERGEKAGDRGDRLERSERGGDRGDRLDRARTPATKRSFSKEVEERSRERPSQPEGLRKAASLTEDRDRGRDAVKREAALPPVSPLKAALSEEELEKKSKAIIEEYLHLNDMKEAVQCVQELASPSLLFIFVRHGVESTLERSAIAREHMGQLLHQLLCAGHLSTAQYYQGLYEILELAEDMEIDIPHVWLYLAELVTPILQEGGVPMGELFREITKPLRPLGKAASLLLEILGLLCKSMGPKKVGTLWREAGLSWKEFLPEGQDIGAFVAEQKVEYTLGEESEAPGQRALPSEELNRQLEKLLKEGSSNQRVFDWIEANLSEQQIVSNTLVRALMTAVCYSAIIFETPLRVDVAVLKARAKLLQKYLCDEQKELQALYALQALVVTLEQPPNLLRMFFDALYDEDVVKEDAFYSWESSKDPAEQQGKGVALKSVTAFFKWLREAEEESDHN
inactive: [2] -0.032 | [3] 0.011 | [4] 0.098 | [5] -0.028

CYP24A1 (UniProt Q07973)
inactive: [1] 0.17 | [3] -0.175 | [4] 0.266

DLK1 (UniProt P80370)
inactive: [2] 0.065 | [3] 0.198 | [5] 0.051

DERPC (UniProt P0CG12)
inactive: [1] 0 | [3] -0.015

ELOVL1 (UniProt Q9BW60)
inactive: [1] -0.16 | [2] 0.145 | [3] 0.045 | [4] -0.134 | [5] -0.05

FAM207A (UniProt Q9NSI2)
Chain of UniProt Q9NSI2 (Q9NSI2 whole entry, looked up): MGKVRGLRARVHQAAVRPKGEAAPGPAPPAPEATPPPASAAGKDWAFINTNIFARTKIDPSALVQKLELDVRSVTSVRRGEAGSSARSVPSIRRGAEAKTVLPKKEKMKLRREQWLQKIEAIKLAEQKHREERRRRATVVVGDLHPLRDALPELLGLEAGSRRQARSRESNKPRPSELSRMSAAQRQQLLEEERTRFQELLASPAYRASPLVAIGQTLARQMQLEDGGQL
inactive: [1] 0.107 | [3] 0.001 | [4] 0.021

DENND1A isoform 6 (UniProt Q8TEH3)
inactive: [1] 0.152 | [3] 0.146 | [4] 0.284

EID1 (UniProt Q9Y6B2)
inactive: [4] -0.135

ELAC1 (UniProt Q9H777)
inactive: [2] 0.123 | [3] 0.146 | [5] 0.059

EEF1D isoform 3 (UniProt P29692)
inactive: [4] -0.694

EIF2AK3 (UniProt Q9NZJ5)
Chain of UniProt Q9NZJ5 (Q9NZJ5 whole entry, looked up): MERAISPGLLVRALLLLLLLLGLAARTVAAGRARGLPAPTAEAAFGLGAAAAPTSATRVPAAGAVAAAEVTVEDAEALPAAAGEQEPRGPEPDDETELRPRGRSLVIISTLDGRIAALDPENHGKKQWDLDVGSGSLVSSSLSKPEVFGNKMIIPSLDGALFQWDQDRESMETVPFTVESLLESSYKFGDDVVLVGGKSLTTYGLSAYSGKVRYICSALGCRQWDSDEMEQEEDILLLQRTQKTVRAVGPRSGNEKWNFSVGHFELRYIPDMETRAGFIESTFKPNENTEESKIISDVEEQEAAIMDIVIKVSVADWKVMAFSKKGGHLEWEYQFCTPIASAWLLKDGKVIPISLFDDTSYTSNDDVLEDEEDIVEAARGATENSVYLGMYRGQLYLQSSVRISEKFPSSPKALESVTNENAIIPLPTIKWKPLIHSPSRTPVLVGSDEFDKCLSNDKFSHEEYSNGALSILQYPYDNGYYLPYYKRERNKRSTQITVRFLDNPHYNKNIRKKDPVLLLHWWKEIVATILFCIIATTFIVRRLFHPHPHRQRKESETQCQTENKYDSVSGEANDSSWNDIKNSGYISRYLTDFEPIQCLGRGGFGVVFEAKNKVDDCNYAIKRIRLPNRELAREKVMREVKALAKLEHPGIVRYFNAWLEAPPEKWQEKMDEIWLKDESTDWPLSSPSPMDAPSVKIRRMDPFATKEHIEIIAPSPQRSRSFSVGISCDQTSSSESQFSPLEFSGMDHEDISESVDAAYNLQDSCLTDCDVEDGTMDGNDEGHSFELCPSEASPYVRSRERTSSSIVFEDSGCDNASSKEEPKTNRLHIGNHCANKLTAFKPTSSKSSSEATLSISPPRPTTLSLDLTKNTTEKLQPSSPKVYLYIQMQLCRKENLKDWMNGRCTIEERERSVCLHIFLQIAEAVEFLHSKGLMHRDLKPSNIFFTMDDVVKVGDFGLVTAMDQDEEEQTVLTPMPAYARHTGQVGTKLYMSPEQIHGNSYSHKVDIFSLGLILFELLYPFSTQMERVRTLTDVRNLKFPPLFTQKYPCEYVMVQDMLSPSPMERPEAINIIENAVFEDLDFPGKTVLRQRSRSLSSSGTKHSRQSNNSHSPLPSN
inactive: [1] -0.473 | [2] -0.027 | [4] -0.196 | [5] 0.059

DDX27 (UniProt Q96GQ7)
inactive: [2] -0.197 | [3] -0.157 | [4] 0.12 | [5] -0.046

ELOVL7 (UniProt A1L3X0)
Chain of UniProt A1L3X0 (A1L3X0 whole entry, looked up): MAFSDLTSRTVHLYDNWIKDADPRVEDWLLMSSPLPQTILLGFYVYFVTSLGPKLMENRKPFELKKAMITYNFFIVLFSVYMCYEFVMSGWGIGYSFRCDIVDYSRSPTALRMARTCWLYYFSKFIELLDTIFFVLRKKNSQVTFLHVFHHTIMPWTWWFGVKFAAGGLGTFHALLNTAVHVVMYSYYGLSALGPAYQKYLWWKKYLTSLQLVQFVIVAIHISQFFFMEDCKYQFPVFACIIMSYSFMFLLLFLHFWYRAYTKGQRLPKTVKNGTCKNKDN
inactive: [2] 0.077 | [4] -0.066 | [5] -0.01

FAM135A (UniProt Q9P2D6)
inactive: [3] 0.106

ERF (UniProt P50548)
inactive: [4] -0.515

DNAL1 (UniProt Q4LDG9)
inactive: [1] 0.146 | [2] 0.086 | [3] -0.264 | [5] 0.03

ENTR1 (UniProt Q96C92)
inactive: [3] 0.191

DHRS13 (UniProt Q6UX07)
Chain of UniProt Q6UX07 (Q6UX07 whole entry, looked up): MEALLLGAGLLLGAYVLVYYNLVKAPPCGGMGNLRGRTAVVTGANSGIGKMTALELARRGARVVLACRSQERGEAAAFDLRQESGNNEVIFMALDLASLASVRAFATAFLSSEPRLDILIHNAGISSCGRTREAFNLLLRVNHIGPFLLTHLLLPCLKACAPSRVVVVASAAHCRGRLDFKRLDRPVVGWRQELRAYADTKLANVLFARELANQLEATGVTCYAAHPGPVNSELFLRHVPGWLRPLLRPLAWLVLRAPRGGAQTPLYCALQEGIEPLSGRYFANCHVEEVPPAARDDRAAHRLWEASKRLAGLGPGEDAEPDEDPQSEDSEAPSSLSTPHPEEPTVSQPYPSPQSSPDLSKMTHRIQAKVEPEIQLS
inactive: [2] 0.084 | [3] 0.099 | [4] 0.218 | [5] -0.14

EHBP1 (UniProt Q8NDI1)
inactive: [2] -0.163 | [4] 0.041 | [5] 0.229

CTNNBL1 (UniProt Q8WYA6)
inactive: [1] 0.029 | [3] 0.17

EEA1 (UniProt Q15075)
inactive: [1] 0.022 | [2] -0.015 | [3] 0.011 | [4] 0.021 | [5] 0.038

DYNC1I2 isoform 2 (UniProt Q13409)
inactive: [1] 0.028 | [2] -0.059 | [4] -0.068 | [5] 0.14

CYB561A3 isoform 2 (UniProt Q8NBI2)
inactive: [1] 0.033 | [2] -0.009 | [4] -0.075 | [5] 0.002
